# Mdm2 MdmX PPI: human Mdm2/MdmX binding inhibition. SaOS-2 split-luciferase Mdm2/MdmX complementation, luminescence. 3% of 330,000 active. AID 485346. inhibition, % at 8 µM. O15151+Q00987;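 active = inhibition of at least 50% at 8 µM in the primary screen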
# NR3A LBD binder: modulates the human NR3A ligand-binding domain. NR3A LBD differential scanning fluorimetry, Tm shift; 0% = protein alone, 100% = glycine-bound protein. Tm shift relative to glycine control, % at 25 µM. 2.5% of 340,000 active;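 active = melting temperature shift of at least 10% of the positive control shift, at one fixed dose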
# CSC inhib: cancer stem cell inhibition; inhibition, % at 7.5 µM; cancer stem cell-like cells viability, luminescence; 1.1% of 300,000 active; AID 2717; in the data active = inhibition above about 75%; tested in HMLE shEcad cells
# Beta apoptosis: beta cell apoptosis inhibition; protection from apoptosis, % (no concentration beside the values); INS-1E cytokine-induced death, ATP luminescence, 48 h; percent of positive-control rescue, neutral wells zero; 0.8% of 300,000 active;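 active = Every replicate reaches about 75%, or at least half do and their mean reaches it too, limit read from the data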;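 also: 0% = cytokine-treated negative control wells and 100% = positive control rescue; higher means more ATP so stronger rescue from cytokine killing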
# MPTP block: blocks calcium-induced mitochondrial swelling; isolated mouse mitochondria, Ca2+ swelling absorbance, 30 min; inhibition, % at 10 µM; 1.4% of 360,000 active; AID 602449;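 active = inhibition of 50% or more, scaled per plate between neutral and stimulator controls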;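 also: 0% = DMSO wells given calcium and 100% = 1 mM EGTA wells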
# Gli-Sufu block: blocks Gli-Sufu signaling in a luciferase reporter | Sufu-KO-LIGHT fibroblasts, Gli luciferase reporter luminescence | inhibition, % at 5 µM | 0.74% of 340,000 active;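 active = inhibition above about 55%, limit read from the data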;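 also: 0% = DMSO-treated cells and 100% = wells with medium but no cells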
# Mdm2-MdmX conf: confirmation of human Mdm2/MdmX interaction inhibitors; shares compounds with Mdm2 MdmX PPI; Mdm2-MdmX binding, luminescent assay; inhibition, % at 8 µM; 55% of 10,000 active; in the data active = inhibition above about 40%
# FLuc counter: full-length luciferase inhibition in Mdm2/MdmX counter-screen; shares compounds with Mdm2 MdmX PPI; SaOS-2 full-length luciferase counterscreen, luminescence; 77% of 6,200 active; inhibition, % at 8 µM; AID 504607;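 active = mean inhibition at 8 µM reaching about 37%, which flags the compound as non-specific, limit read from the data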;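 also: p53-null SaOS-2 cells with luciferase driven by a doxycycline-inducible promoter; compound on cells about two nights before reading with doxycycline added after day one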
# * = called active by the depositor; nt = no result given. In the library only some 6.6% were active in any assay of this set; here they are far more common.
SMILES,Mdm2 MdmX PPI,NR3A LBD binder,CSC inhib,Beta apoptosis,MPTP block,Gli-Sufu block,Mdm2-MdmX conf,others
COc1ccc(C(N)c2csc(Nc3ccc(C(F)(F)F)cn3)n2)cc1 (centres undefined),nt,nt,nt,nt,3.9,nt,nt,
COc1ccc2[nH]c(C(=O)N/N=C/c3ccccc3OC)cc2c1,7.3,5.8,37.3,0.8,-0.5,-5.8,nt,
CCOc1cc2nc(-c3ccc(OC)c(OC)c3)nc(N3CCOCC3)c2cc1OC,52.9*,-3.5,12.5,5.2,nt,-7.5,45.3*,FLuc counter=82.7*
COc1ccc(OC(=O)C(C)N2C(=O)c3ccccc3C2=O)cc1 (centres undefined),15.2,-0.5,nt,nt,0.3,3.8,nt,
Oc1ccccc1-c1nc(NCc2cccnc2)c2ccccc2n1,70.0*,2.4,62.8,-10.5,0.9,7.5,49.5*,FLuc counter=77.9*
COc1ccc(-c2cc(-c3ccc(O)cc3)nc(N)c2C#N)cc1,62.3*,4.6,19.6,nt,1.4,-3.4,24.4,
O=C(Nc1ccccc1F)c1ccc(CNS(=O)(=O)c2cccc(C(F)(F)F)c2)cc1,29.8,-0.2,-5.9,0.1,0.3,3.3,nt,
O=C(C(O)c1ccccc1)N1CCN(S(=O)(=O)c2ccc(C(F)(F)F)cc2)CC1 (centres undefined),nt,nt,nt,nt,0.6,nt,nt,
C=CCC(O)(CC=C)CNC(=O)C1CCC(=O)N(CCCc2ccccc2)C1 (centres undefined),5.2,0.1,-8.2,nt,1.0,2.7,nt,
C=CCOc1cccn2c(N(C)C(=O)c3ccccc3F)c(CC)nc12,nt,nt,nt,nt,-0.1,nt,nt,
CC(C)c1ccc(NC2CCCN(C(=O)CN3C(=O)CSC3=O)C2)cc1 (centres undefined),-29.6,-4.3,-9.9,-0.1,-0.7,-8.3,nt,
Nc1c(C(=O)Nc2ccc(S(=O)(=O)N3CCCC3)cc2)sc2nc3ccc(OC(F)(F)F)cc3cc12,89.9*,22.0*,32.2,98.0*,1.0,7.8,-11.5,
CC(Oc1ccc(Br)cc1)C(=O)O/N=C(\N)c1ccncc1 (centres undefined),25.7,0.7,15.9,-3.9,1.4,0.5,nt,
O=C(CCl)N(c1ccccc1)C1CCCCC1,93.7*,2.4,-15.5,106.9*,0.0,5.0,99.8*,FLuc counter=52.2*
O=C1/C(=C/c2cccc(Br)c2)SC(=S)N1CCC(=O)N(CCO)c1ccccc1,51.9*,-2.7,47.0,-33.5,0.0,1.1,11.2,
CN(C)CCCn1c(=O)n(C2CCCCC2)c(=O)c2c3c(sc21)CCCCC3,89.7*,-0.4,16.2,21.7,1.2,33.3,72.2*,FLuc counter=66.1*
N#Cc1ccccc1/C=N/Nc1nc(-c2ccccc2)c2cc(Br)ccc2n1,55.0*,-1.9,2.6,9.7,35.0,5.3,3.1,
FC(F)(F)c1ccc(Cl)c(NC2=NCCCCC2)c1,-10.9,-0.8,-6.5,nt,0.8,-19.4,nt,
Cc1ccc2c(c1)-c1c(ssc1=S)C(C)(C)N2C(=O)c1ccco1,56.8*,0.1,48.2,-16.2,3.6,5.2,36.6,
Cc1nn(-c2ccccc2)c2c1C(c1ccc(O)c(O)c1)N1C(=N2)C(Nc2ccccc2)=Nc2ccccc21 (centres undefined),83.2*,0.9,90.4*,15.0,-3.6,-0.5,45.2*,FLuc counter=40.3*
Nc1ccc2c(c1)nc(Cc1ccccc1)n2CCO,12.5,1.4,-4.8,4.0,0.9,1.4,nt,
NC(=NCc1ccco1)NC(=O)c1ccc(Cl)cc1,-33.7,-6.6,-10.5,1.4,2.8,-0.7,nt,
COCc1ccc(CN2CCC(C(=O)Nc3cccc(-c4cccc(Cl)c4)c3)CC2)o1,77.5*,-0.8,-0.4,-1.2,15.1,16.0,54.0*,FLuc counter=57.9*
C/C(=N\NC(=O)c1cc(C)nc2ccccc12)c1ccccn1,76.3*,-1.8,95.8*,104.1*,-0.5,89.9*,66.7*,FLuc counter=36.4*
CN(Cc1ccccc1)C(=O)c1cccc(NC(=O)Cc2ccc(NC(=O)C3CCN(C(=O)C4CCCCC4)CC3)cc2)c1,nt,-2.6,nt,nt,-0.1,-1.9,nt,
SMILES,Mdm2 MdmX PPI,NR3A LBD binder,CSC inhib,Beta apoptosis,MPTP block,Gli-Sufu block,Mdm2-MdmX conf,others
O=C(c1ccc(Cl)c(S(=O)(=O)N2CCc3ccccc32)c1)N1CCN(c2ccccc2O)CC1,54.0*,-1.7,18.9,-22.2,0.6,10.0,6.3,
COc1ccc(CCC(=O)Nc2ccc(Cn3ccnc3)cc2)cc1,-3.7,-3.0,6.1,-1.9,-0.9,-2.1,nt,
C#CCn1cc2c(c1-c1ccccc1)c(=O)n(C)c(=O)n2C,nt,nt,nt,nt,0.9,nt,nt,
CCC1(C)COC(C)(CC(=O)NNC(=O)Nc2ccccc2)OC1 (centres undefined),8.0,1.4,6.6,-6.5,-0.8,20.9,nt,
O=C(c1ccc(S(=O)(=O)c2cccc(Cl)c2)c([N+](=O)[O-])c1)N1CCN(c2ccccn2)CC1,73.5*,-2.8,51.1,-5.6,8.2,18.3,67.8*,FLuc counter=58.1*
COc1ccc2nc(Nc3nc(CSc4nc5ccccc5[nH]4)cc(=O)[nH]3)nc(C)c2c1,65.4*,-6.6,66.5,76.6*,1.9,-64.1,52.2*,FLuc counter=46.2*
Cc1[nH]c(=O)[nH]c(=S)c1C(=O)Nc1ccc(Cl)c(Cl)c1,-17.2,-0.6,8.4,3.3,1.3,6.6,nt,
COc1ccc(S(=O)(=O)N(C)C[C@H]2Oc3ccc(NC(=O)Nc4ccc(C(F)(F)F)cc4)cc3C(=O)N([C@H](C)CO)C[C@@H]2C)cc1,73.8*,22.4*,21.0,7.0,0.9,2.2,8.1,
CC(=O)c1ccc(NC(=O)c2cccs2)cc1,-12.3,-20.6,3.6,5.4,0.1,-61.3,nt,
COc1ccccc1OCC(O)Cn1c(=N)n(CCN2CCCCC2)c2ccccc21 (centres undefined),55.6*,-4.5,-4.5,-7.1,-0.2,36.0,45.5*,FLuc counter=73.8*
COc1ccc2cc(C(=O)/C=C/c3cc(OC)c(OC)c(OC)c3)ccc2c1,74.6*,-1.7,46.4,-5.7,1.4,12.6,53.9*,FLuc counter=78.1*
CCCCCn1c2c(c(=N)c3ccccc31)CCC2,59.5*,0.5,11.6,23.3,9.4,83.8*,30.7,
COc1ccccc1CNC(=O)Cn1cccc1C(=O)c1ccccc1,6.5,4.4,14.4,-0.4,0.3,-28.6,nt,
CC1(C)CC(=O)C(C=NCCN2CCN(C(=O)CCl)CC2)=C(O)C1,-1.2,2.2,-7.7,-0.3,1.3,1.2,nt,
C/C=C/C(=O)Nc1cccc(C(F)(F)F)c1,0.9,-0.6,6.1,-1.2,-0.5,3.8,nt,
COc1ccc(Br)cc1/C=C/c1ccc2cccc(O)c2n1,50.6*,-9.1,28.4,20.1,1.0,11.6,37.9,
Cc1ccc(NS(=O)(=O)c2ccc3c(c2)n(C)c(=O)n3C)c(C)c1,-14.3,-2.7,-4.9,-7.2,0.6,-2.3,nt,
CC1(C)Cc2c(cnn2-c2ccc(F)cc2)C(NC(=O)C2=NNC(=O)CC2)C1 (centres undefined),-38.0,-2.2,-0.6,-0.8,0.1,-8.8,nt,
COc1cc2cccc(OC)c(=O)c2c(O)c1OC,-39.7,0.5,13.2,-1.5,1.4,-24.4,nt,
CCN(Cc1ccccc1)S(=O)(=O)c1ccc(C(=O)N(CCCN(C)C)c2nc3c(F)cccc3s2)cc1,17.2,-0.8,1.9,-0.2,-0.1,30.5,nt,

# Source: PubChem BioAssay
